Rows were chosen to be rich in hits. Some 7.3% of all compounds tested hit in one or more screens of this group.
VACV Venus inh: inhibitors of vaccinia virus (Venus reporter) | Vaccinia virus Venus reporter expression, fluorescence | Potency, µM (titrated, usually from 36.5 µM), usual class: inhibitors | 330,000 compounds, 0.46% hits; calls by dose curve; tested in A549 cells; note: nearly all actives have a fitted effect of over 30% in size
HCMV antiviral: blocks human cytomegalovirus replication; AID 1259415; activity change, negative = inhibition, % at 57.5 µM; HFF cells, HCMV-luciferase reporter, 72 h; active compounds read low; 410,000 compounds, 4.5% hits; in the data active = activity change below about -60%; inconclusive = no clear call, values can overlap the other calls; inactive = above about -39%
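Steps: HFFs plated, 16 h 37C; compounds added; HCMV-luciferase added to MOI 1 PFU/cell; 72 h 37C; OneGlo reagent, 5 min room temperature; luminescence read, normalized to controls.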
VACV mCherry inh: vaccinia inhibition (mCherry reporter); Vaccinia virus mCherry reporter infection, fluorescence; Potency, µM (series often up to 36.5 µM), hits mostly inhibitors; 310,000 compounds, 0.63% hits; AID 720579; calls by dose curve; tested in A549 cells; note: nearly all actives have a fitted effect of over 35% in size
FMDV antiviral: foot and mouth disease virus antiviral activity | 410,000 compounds, 1.2% hits | Potency, µM (series often up to 57.9 µM), actives largely listed as inhibitors | FMDV antiviral cell-based qHTS | AID 1159524; calls by dose curve; tested in HEK293T cells; note: read-out not given here; nearly all actives have a fitted effect of over 45% in size
HCV inhibitor: HCV inhibition; Huh7.5.1 HCVcc-Cre infection, luciferase reporter, 44 h; Potency, µM (doses to about 41.8 µM), usual class: inhibitors; 340,000 compounds, 3.4% hits; AID 651820; active = well fitted inhibition curve with a large enough effect; inconclusive = small, poorly fitted or top-dose-only effect, or another doubt; inactive = no such curve, though single readings can be large or run the other way
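Luciferase read-out (15 sec integration) after a 15 min room-temperature substrate step quantifies HCVcc-Cre infection. Cells, 1,000 per well, had compound added 4 h post-plating, then virus at ~0.5 moi, and were cultured 44 h.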
Of the large screens only hits and unclear results are named; the others gave an inactive call; ! = not confirmed by another sample.

Cc1ccc(-n2c3nc(=O)[nH]c(=O)c-3cc3c(C)nn(-c4ccccc4)c32)cc1Cl	none (no result: HCV inhibitor)
COC(=O)c1cc2c(c3c4cc(OC)ccc4n(S(C)(=O)=O)c13)C(=O)N(C)C2	none (no result: VACV Venus inh, VACV mCherry inh, FMDV antiviral, HCV inhibitor)
CC(=Nc1ccccc1N)c1c(C)cc(=O)n(O)c1O	none (no result: VACV Venus inh, HCMV antiviral, VACV mCherry inh, HCV inhibitor)
COc1ccc(OC)c(C2CC(=O)c3c([nH]c(C(=O)OC(C)C)c3C)C2)c1 (stereo unspecified)	HCMV antiviral -70.5, HCV inhibitor inconclusive (no result: VACV Venus inh, VACV mCherry inh)
O=C1CCCc2cc(S(=O)(=O)NCC3CCC(C(=O)Nc4ccc(Cl)cc4)CC3)ccc2N1 (stereo unspecified)	none (no result: HCV inhibitor)
Cc1cc(C)c2c(NC(=O)c3ccccc3Cl)c(C(=O)Nc3ccc(C)c(C)c3)sc2n1	none (no result: HCV inhibitor)
COc1ccc(OC)c(NC(=O)C2Cc3ccccc3CN2S(=O)(=O)c2ccc(F)cc2)c1 (stereo unspecified)	none (no result: HCV inhibitor)
FC(F)(F)c1cccc(Cn2c3[n+](c4ccc(C(F)(F)F)cc42)CCCCC3)c1	none
COc1ccccc1N1CCN(Cc2c(F)cccc2Cl)CC1	none (no result: VACV Venus inh, VACV mCherry inh)
CC(C)Sc1ncc(Cl)c(C(=O)N(Cc2ccc(F)cc2)C2CCS(=O)(=O)C2)n1 (stereo unspecified)	none (no result: HCV inhibitor)
CCc1ccc2[nH]c3nc(SCc4nnc(-c5ccccc5)o4)nnc3c2c1	none
CC(=O)CC(=O)NC(=NC1CCCCC1)Nc1nc(C)cc(C)n1	HCV inhibitor 11.2µM (no result: VACV Venus inh, VACV mCherry inh)
CCCOCc1ccc(O)c2ncccc12	VACV Venus inh inconclusive, HCMV antiviral -103.7, VACV mCherry inh inconclusive, HCV inhibitor 5.62µM
Cc1cc(C)n2nc(SCC(=O)Nc3ccccc3)nc2n1	HCMV antiviral -63.3!
O=C(NCc1ccc(F)cc1)C(c1ccc(F)cc1)N(C(=O)c1csnn1)C1CC1 (stereo unspecified)	none
COCCn1c(=S)[nH]c2sc3c(c2c1=O)CCC(C)C3 (stereo unspecified)	none
COc1ccc(-n2cc(C(=O)N(C)c3cc(C)ccc3OC)c3ccccc3c2=O)cc1	HCMV antiviral -84.9 (no result: HCV inhibitor)
C[N+](C)(C)CCN(Cc1ccc(Cl)cc1)c1ccccn1	HCMV antiviral -62.6
Cn1cc(CNCc2ccccc2OCC(O)CN2CCc3ccccc3C2)cn1 (stereo unspecified)	HCV inhibitor 11µM
Cc1ccc(S(=O)(=O)N2CCC3(CC2)OCCN3S(=O)(=O)c2c(C)cc(C)cc2C)cc1	HCV inhibitor 10µM
O=[N+]([O-])c1cc(/C=N/O)ccc1SCc1ccccc1	HCMV antiviral -65.7 (no result: VACV Venus inh, VACV mCherry inh)
COc1ccc(C(=O)CCC(=O)NCCc2c[nH]c3ccccc23)cc1	HCMV antiviral -103.6
Cc1ccccc1S(=O)(=O)Cc1ccc(C(=O)N2CCN(c3cccc(C)c3C)CC2)o1	VACV Venus inh inconclusive, FMDV antiviral 25.1µM, HCV inhibitor 5.01µM
Cn1c(=O)c2ncn(CC(=O)Nc3ccc(N4CCOCC4)cc3)c2n(C)c1=O	none (no result: VACV Venus inh, VACV mCherry inh)
CCN1CCN(C(=O)c2c(C)nn(-c3ccc(F)cc3)c2-n2cccc2)CC1	FMDV antiviral inconclusive (no result: HCV inhibitor)
COc1cccc(C(=O)CC2(O)C(=O)Nc3ccc(Cl)cc32)c1 (stereo unspecified)	none (no result: HCV inhibitor)
O=C(O)c1ccc(C(=O)Nc2ccc(F)cc2)cc1	none
Cc1ccc(S(=O)(=O)N2CCN(CC(=O)N3CCOCC3)CC2)cc1	none
COc1ccc(N(C(=O)c2snc(C(N)=O)c2N)C(C(=O)NCc2ccccc2)c2ccc(F)cc2)c(OC)c1 (stereo unspecified)	HCMV antiviral -80.4, HCV inhibitor inconclusive
CCOC(=O)c1cnn(-c2ccc(C(=O)Nc3cc(OC)c(OC)c(OC)c3)cc2)c1N	none (no result: HCV inhibitor)
COc1ccc(/C=C2/SC(=S)N(CCCC(=O)Nc3ccc(O)cc3)C2=O)cc1OC	HCMV antiviral -73.1, HCV inhibitor inconclusive (no result: VACV Venus inh, VACV mCherry inh)
CCCCCc1c(-c2ccccc2)ncn1CCc1ccccc1OC	HCMV antiviral inconclusive (no result: HCV inhibitor)
CCc1ccc(CN(Cc2ccco2)c2cnc(S(C)(=O)=O)nc2C(=O)Nc2c(C)cccc2C)cc1	none (no result: HCV inhibitor)
O=C(C(=Cc1ccccc1)CN1CCCCC1)c1ccccc1	VACV Venus inh inconclusive, HCMV antiviral -76, FMDV antiviral 3.5µM, HCV inhibitor 2.2µM
Cc1ccc2c(c1)-c1ncc(C(=O)c3ccccc3O)cc1CO2	none (no result: HCV inhibitor)
O=[N+]([O-])c1ccc(OC2OCC(O)C(O)C2O)cc1 (stereo unspecified)	none (no result: VACV Venus inh, VACV mCherry inh, FMDV antiviral, HCV inhibitor)
O=C(COC(=O)c1ccccc1C(=O)c1ccccc1)NCCc1ccccc1	HCV inhibitor inconclusive
CCOC(=O)c1cc(NC(=O)c2ccccc2)c(=O)n2c1oc1ccccc12	VACV Venus inh 7.9µM, HCMV antiviral -71, VACV mCherry inh 10µM
COc1ccc(OC)c(S(=O)(=O)N2CCCc3ccccc32)c1	HCMV antiviral -102 (no result: VACV mCherry inh)
O=C(CN1CCCCC1)c1ccccc1	none (no result: HCMV antiviral, FMDV antiviral, HCV inhibitor)
O=C(Nc1ccc2c(c1)OCO2)O[C@@H]1C[C@H]2CCCC(=O)N3CC[C@@H](C1)[C@@H]23	HCMV antiviral inconclusive
CC(=O)N1CCCc2cc(S(=O)(=O)N(C)Cc3ccccc3)ccc21	HCV inhibitor 35µM
Nc1nc(N)c2c(ccc3c2ccn3Cc2cccc([N+](=O)[O-])c2)n1	VACV Venus inh 11.2µM, HCMV antiviral -99.1, VACV mCherry inh 0.355µM, FMDV antiviral inconclusive (no result: HCV inhibitor)
CC[C@@H](C(=O)[C@@H](C)[C@@H](O)[C@H](C)CCc1ccc(C)c(O)c1C(=O)O)[C@H]1O[C@](CC)([C@H]2CC[C@](O)(CC)[C@H](C)O2)C[C@@H]1C	VACV Venus inh 10µM, HCMV antiviral -99, VACV mCherry inh inconclusive, FMDV antiviral 28µM, HCV inhibitor 1.8µM
COc1ccc(NC(=O)Cn2ncc(Cl)c(Cl)c2=O)cc1S(=O)(=O)N1CCOCC1	HCMV antiviral -100.2, FMDV antiviral 39.8µM, HCV inhibitor 8.91µM
COC(=O)c1cc(Cl)cc2c(C)c(C3(O)CCCCC3)[nH]c12	FMDV antiviral inconclusive, HCV inhibitor 8.9µM
CCc1ccc(NC(=O)CSc2nc(NS(=O)(=O)c3ccccc3)cc(=O)[nH]2)cc1	VACV mCherry inh 8.91µM, HCV inhibitor inconclusive
COc1ccc2c(c1)C=C/C2=C\c1ccc(N(C)C)cc1	none (no result: HCMV antiviral, FMDV antiviral, HCV inhibitor)
CCc1ccccc1NC(=S)N(CCN(C)C)C(C)c1ccccn1 (stereo unspecified)	HCV inhibitor 22.4µM (no result: VACV Venus inh, VACV mCherry inh)
CC(=O)OCCn1c2nc(=O)[nH]c(=O)c-2nc2cc(C)c(C)cc21	HCV inhibitor inconclusive (no result: VACV Venus inh, VACV mCherry inh)
CN(C)c1ccc([C@@H]2[C@@H]([N+](=O)[O-])[C@H]3C=Cc4ccccc4N3[C@H]2C(=O)c2ccc(Cl)cc2)cc1	HCMV antiviral -67, HCV inhibitor inconclusive
Cc1ccc(S(=O)(=O)CCc2nnc(N)s2)cc1C	none (no result: FMDV antiviral)
